# The source made the active and inactive calls. How the source made its calls: active means hit-call score of the fitted dose curve at least 0.9, where 1 is the maximum; inactive means score below 0.9.
# Key:
# Conditions in all cases: mRNA level, 48 h; actives raise or lower the signal
# MYC, MYC (gene 4609) = assay: LTEA_HepaRG_MYC: Life Technologies and Expression Analysis (LTEA) Assay for MYC using HepaRG (AID 2283518)
# In short: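 qRT-PCR read-out of MYC transcript (Fluidigm TaqMan, housekeeping-normalized) after 48 h chemical exposure of HepaRG cells; eight concentrations, top 100 uM, half-log steps. Bidirectional curve fitting against 0.5% DMSO vehicle baseline.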
# [1] = read-out: matrix metalloproteinase-3 (MMP3), MMP3 (gene 4314); assay: LTEA_HepaRG_MMP3: Life Technologies and Expression Analysis (LTEA) Assay for matrix metalloproteinase-3 (MMP3) using HepaRG (AID 2283519)
# In short: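 HepaRG cells (~100,000/well) in serum-free induction medium were dosed in duplicate for 48 h with an 8-point half-log series from 100 uM, 0.5% DMSO. MMP3 mRNA was quantified by Fluidigm TaqMan qRT-PCR, normalized to three housekeeping genes.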
# [2] = read-out: Paternally Expressed 10 (PEG10), PEG10 (gene 23089); assay: LTEA_HepaRG_PEG10: Life Technologies and Expression Analysis (LTEA) Assay for Paternally Expressed 10 (PEG10) using HepaRG (AID 2283520)
# In short: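 HepaRG, 48 h post-plating → serum-free induction medium → 48 h chemical exposure (duplicate, 8-pt, max 100 uM, half-log, 0.5% DMSO) → lysis in RLT → TaqMan qRT-PCR for PEG10, ACTB/GAPDH/POLR2A normalisation.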
# [3] = read-out: Nuclear factor NF-kappa-B p105 subunit (Homo sapiens) (UniProt P19838); assay: LTEA_HepaRG_NFKB1: Life Technologies and Expression Analysis (LTEA) Assay for Nuclear Factor Kappa B Subunit 1 (NFKB1) using HepaRG (AID 2283521);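 further: TaqMan qRT-PCR transcript normalised to ACTB GAPDH and POLR2A housekeeping genes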
# In short: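 HepaRG, 48 h exposure; 8-pt half-log series from 100 uM in 0.5% DMSO; duplicates. Readout: NFKB1 mRNA by qRT-PCR (Fluidigm arrays), housekeeping-normalized. Gain/loss fit vs DMSO baseline.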
# [4] = read-out: Protein phosphatase 2A (PPP2R4), PTPA (gene 5524); assay: LTEA_HepaRG_PPP2R4: Life Technologies and Expression Analysis (LTEA) Assay for Protein phosphatase 2A (PPP2R4) using HepaRG (AID 2283522)
# In short: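 Readout is PPP2R4 transcript level by microfluidic qRT-PCR after 48 h chemical treatment of human HepaRG liver cells. Concentrations spanned 100 uM downward in half-log steps; gain or loss of signal was fitted relative to DMSO.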
# [5] = read-out: Phosphatase and tensin (PTEN), PTEN (gene 5728); assay: LTEA_HepaRG_PTEN: Life Technologies and Expression Analysis (LTEA) Assay for Phosphatase and tensin (PTEN) using HepaRG (AID 2283523)
# In short: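 HepaRG cells, 48 h after plating, exposed in duplicate for 48 h in serum-free induction medium to 8 half-log concentrations up to 100 uM (0.5% DMSO). PTEN mRNA by qRT-PCR, normalized to ACTB, GAPDH, POLR2A; bidirectional fit versus DMSO.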
# [6] = read-out: solute carrier (SLC22A1), SLC22A1 (gene 6580); assay: LTEA_HepaRG_SLC22A1: Life Technologies and Expression Analysis (LTEA) Assay for solute carrier (SLC22A1) using HepaRG (AID 2283524)
# In short: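 Differentiated human HepaRG cells in serum-free induction medium, exposed 48 h in duplicate to 8-point half-log series from 100 µM top in 0.5% DMSO. SLC22A1 mRNA by TaqMan qRT-PCR normalized to ACTB, GAPDH, POLR2A; bidirectional fit versus DMSO.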
# [7] = read-out: Pyruvate Dehydrogenase Kinase 4 (PDK4), PDK4 (gene 5166); assay: LTEA_HepaRG_PDK4: Life Technologies and Expression Analysis (LTEA) Assay for Pyruvate Dehydrogenase Kinase 4 (PDK4) using HepaRG (AID 2283525)
# In short: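 HepaRG cells plated 48 h, then switched to serum-free induction medium and exposed in duplicate for 48 h to 8 half-log concentrations from 100 uM in 0.5% DMSO. PDK4 mRNA measured by qRT-PCR, normalized to ACTB, GAPDH and POLR2A; bidirectional fit versus DMSO.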
# [8] = read-out: NAD(P)H dehydrogenase [quinone] 1 (NQO1), NQO1 (gene 1728); assay: LTEA_HepaRG_NQO1: Life Technologies and Expression Analysis (LTEA) Assay for NAD(P)H dehydrogenase [quinone] 1 (NQO1) using HepaRG (AID 2283526)
# In short: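 HepaRG, 48 h post-plating → serum-free induction medium → test chemical 48 h (duplicate, 100 uM top, half-log x8, 0.5% DMSO) → RNA isolation → qRT-PCR, ACTB/GAPDH/POLR2A normalization; bidirectional curve fit vs DMSO baseline.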
# [9] = read-out: Nuclear factor erythroid 2-related factor 2 (Homo sapiens) (UniProt Q16236); assay: LTEA_HepaRG_NFE2L2: Life Technologies and Expression Analysis (LTEA) Assay for Nuclear factor erythroid 2-related factor 2 (NFE2L2) Transcription Factor using HepaRG (AID 2283527);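 on outcome: TaqMan qRT-PCR transcript level normalised to ACTB GAPDH and POLR2A housekeeping genes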
# In short: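 Differentiated human HepaRG cells, serum-free induction medium, exposed 48 h in duplicate to eight half-log concentrations up to 100 uM in 0.5% DMSO. NFE2L2 mRNA by Fluidigm TaqMan qRT-PCR, normalised to ACTB, GAPDH, POLR2A; bidirectional change versus DMSO.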
# [10] = read-out: succinate dehydrogenase complex iron sulfur subunit B (SDHB), SDHB (gene 6390); assay: LTEA_HepaRG_SDHB: Life Technologies and Expression Analysis (LTEA) Assay for succinate dehydrogenase complex iron sulfur subunit B (SDHB) using HepaRG (AID 2283528)
# In short: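 Readout is SDHB transcript level by qRT-PCR, normalised to three housekeeping genes and fitted bidirectionally against 0.5% DMSO vehicle. Human HepaRG cells were treated for 48 h at up to 100 uM.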
# [11] = read-out: Signal transducer and activator of transcription 3 (Homo sapiens) (UniProt P40763); assay: LTEA_HepaRG_STAT3: Life Technologies and Expression Analysis (LTEA) Assay for Signal transducer and activator of transcription (STAT3) using HepaRG (AID 2283529)
# In short: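 Differentiated HepaRG cells, serum-free induction medium, dosed 48 h in duplicate, 8 half-log concentrations from 100 uM in 0.5% DMSO. STAT3 mRNA by qRT-PCR, normalised to ACTB, GAPDH, POLR2A; bidirectional fit versus DMSO.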
# [12] = read-out: solute carrier (SLCO1B1), SLCO1B1 (gene 10599); assay: LTEA_HepaRG_SLCO1B1: Life Technologies and Expression Analysis (LTEA) Assay for solute carrier (SLCO1B1) using HepaRG (AID 2283530)
# In short: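 SLCO1B1 transcript read by qRT-PCR (Fluidigm arrays), normalized to three housekeeping genes, after 48 h chemical exposure of HepaRG cells; bidirectional concentration-response fitting versus 0.5% DMSO baseline. Eight-point half-log series, maximum 100 uM.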
# [13] = read-out: sulfotransferase 2A1 (SULT2A1), SULT2A1 (gene 6822); assay: LTEA_HepaRG_SULT2A1: Life Technologies and Expression Analysis (LTEA) Assay for sulfotransferase 2A1 (SULT2A1) using HepaRG (AID 2283531)
# In short: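 HepaRG, 48 h chemical exposure, 8-pt half-log curve from 100 uM in 0.5% DMSO, duplicates. Readout: TaqMan qRT-PCR of SULT2A1 mRNA, housekeeping-normalized. Bidirectional fit vs DMSO baseline.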
# [14] = read-out: Transforming Growth Factor (TGFB1), TGFB1 (gene 7040); assay: LTEA_HepaRG_TGFB1: Life Technologies and Expression Analysis (LTEA) Assay for Transforming Growth Factor (TGFB1) Transporter using HepaRG (AID 2283533)
# In short: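 qRT-PCR readout of TGFB1 transcript in HepaRG lysates, normalized to three housekeeping genes; gain or loss of signal fitted relative to 0.5% DMSO vehicle. Exposure: 48 h, 8-point curve from 100 uM, duplicate wells.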
# TIMP1, TIMP1 (gene 7076) = assay: LTEA_HepaRG_TIMP1: Life Technologies and Expression Analysis (LTEA) Assay for TIMP1 using HepaRG (AID 2283534);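 further: TaqMan qRT-PCR signal normalized to ACTB GAPDH and POLR2A housekeeping genes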
# In short: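 HepaRG, 48 h exposure, 8-pt half-log series from 100 uM in 0.5% DMSO, duplicates; TIMP1 transcript by Fluidigm qRT-PCR, housekeeping-normalized; bidirectional curve fit vs DMSO baseline.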
# [15] = read-out: Tumor necrosis factor receptor 1 (TNFRSF1A), TNFRSF1A (gene 7132); assay: LTEA_HepaRG_TNFRSF1A: Life Technologies and Expression Analysis (LTEA) Assay for Tumor necrosis factor receptor 1 (TNFRSF1A) using HepaRG (AID 2283535)
# In short: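 HepaRG, 48 h plating then 48 h chemical exposure, serum-free induction media; 8-pt CRC from 100 uM, half-log, 0.5% DMSO vehicle, duplicates. Readout: TaqMan qRT-PCR (Fluidigm), housekeeping-gene normalized; bidirectional fit vs DMSO.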
# [16] = read-out: Thyroid Hormone Responsive (THRSP), THRSP (gene 7069); assay: LTEA_HepaRG_THRSP: Life Technologies and Expression Analysis (LTEA) Assay for Thyroid Hormone Responsive (THRSP) using HepaRG (AID 2283536)
# In short: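 Differentiated HepaRG cells treated 48 h in serum-free induction medium with 8 half-log concentrations up to 100 uM (0.5% DMSO), duplicates. THRSP mRNA by TaqMan qRT-PCR normalised to ACTB, GAPDH, POLR2A; bidirectional fit versus DMSO.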
# [17] = read-out: Cellular tumor antigen p53 (Homo sapiens) (UniProt P04637); assay: LTEA_HepaRG_TP53: Life Technologies and Expression Analysis (LTEA) Assay for Tumor Protein P53 (TP53) using HepaRG (AID 2283537)
# In short: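 Read-out is TP53 transcript level by microfluidic qRT-PCR, normalised to three housekeeping genes and fitted bidirectionally against DMSO. Human HepaRG cells received compounds for 48 h, highest concentration 100 uM.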
# [18] = read-out: Transforming Growth Factor (TGFA), TGFA (gene 7039); assay: LTEA_HepaRG_TGFA: Life Technologies and Expression Analysis (LTEA) Assay for Transforming Growth Factor (TGFA) using HepaRG (AID 2283532)
# In short: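 Differentiated HepaRG cells exposed 48 hours in serum-free induction medium, 0.5% DMSO vehicle, 8-point half-log series from 100 uM, in duplicate. TGFA mRNA by TaqMan qRT-PCR, normalised to ACTB, GAPDH, POLR2A; bidirectional fit versus DMSO.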
# Chain of Nuclear factor erythroid 2-related factor 2 (Homo sapiens) (Q16236 whole entry, looked up): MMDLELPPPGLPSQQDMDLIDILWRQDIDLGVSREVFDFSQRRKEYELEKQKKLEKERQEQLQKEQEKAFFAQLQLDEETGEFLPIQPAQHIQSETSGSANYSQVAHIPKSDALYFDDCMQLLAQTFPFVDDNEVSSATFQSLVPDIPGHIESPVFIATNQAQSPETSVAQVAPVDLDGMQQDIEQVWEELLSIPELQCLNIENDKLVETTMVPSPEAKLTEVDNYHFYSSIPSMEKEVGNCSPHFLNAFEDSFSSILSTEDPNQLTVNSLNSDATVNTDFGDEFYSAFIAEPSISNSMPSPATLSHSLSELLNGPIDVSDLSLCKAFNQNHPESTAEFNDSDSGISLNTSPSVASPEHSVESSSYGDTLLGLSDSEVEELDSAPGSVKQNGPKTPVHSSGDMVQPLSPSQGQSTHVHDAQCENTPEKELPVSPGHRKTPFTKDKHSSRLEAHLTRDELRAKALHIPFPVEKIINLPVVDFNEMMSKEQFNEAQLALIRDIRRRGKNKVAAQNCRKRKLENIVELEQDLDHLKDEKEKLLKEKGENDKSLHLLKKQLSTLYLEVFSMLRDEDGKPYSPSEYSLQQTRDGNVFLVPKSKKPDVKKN
# Chain of Cellular tumor antigen p53 (Homo sapiens) (P04637 whole entry, looked up): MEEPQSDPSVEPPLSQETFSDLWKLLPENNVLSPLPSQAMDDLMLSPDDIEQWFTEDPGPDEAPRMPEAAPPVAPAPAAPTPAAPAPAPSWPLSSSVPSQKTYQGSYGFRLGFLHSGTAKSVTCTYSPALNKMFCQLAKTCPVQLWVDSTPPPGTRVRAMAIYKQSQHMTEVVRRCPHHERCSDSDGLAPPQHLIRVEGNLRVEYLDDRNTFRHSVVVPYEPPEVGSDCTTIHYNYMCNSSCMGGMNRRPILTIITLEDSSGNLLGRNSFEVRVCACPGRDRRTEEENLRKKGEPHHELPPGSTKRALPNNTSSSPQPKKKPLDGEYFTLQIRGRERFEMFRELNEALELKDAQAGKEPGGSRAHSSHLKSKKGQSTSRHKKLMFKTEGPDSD
# Chain of Nuclear factor NF-kappa-B p105 subunit (Homo sapiens) (P19838 whole entry, looked up): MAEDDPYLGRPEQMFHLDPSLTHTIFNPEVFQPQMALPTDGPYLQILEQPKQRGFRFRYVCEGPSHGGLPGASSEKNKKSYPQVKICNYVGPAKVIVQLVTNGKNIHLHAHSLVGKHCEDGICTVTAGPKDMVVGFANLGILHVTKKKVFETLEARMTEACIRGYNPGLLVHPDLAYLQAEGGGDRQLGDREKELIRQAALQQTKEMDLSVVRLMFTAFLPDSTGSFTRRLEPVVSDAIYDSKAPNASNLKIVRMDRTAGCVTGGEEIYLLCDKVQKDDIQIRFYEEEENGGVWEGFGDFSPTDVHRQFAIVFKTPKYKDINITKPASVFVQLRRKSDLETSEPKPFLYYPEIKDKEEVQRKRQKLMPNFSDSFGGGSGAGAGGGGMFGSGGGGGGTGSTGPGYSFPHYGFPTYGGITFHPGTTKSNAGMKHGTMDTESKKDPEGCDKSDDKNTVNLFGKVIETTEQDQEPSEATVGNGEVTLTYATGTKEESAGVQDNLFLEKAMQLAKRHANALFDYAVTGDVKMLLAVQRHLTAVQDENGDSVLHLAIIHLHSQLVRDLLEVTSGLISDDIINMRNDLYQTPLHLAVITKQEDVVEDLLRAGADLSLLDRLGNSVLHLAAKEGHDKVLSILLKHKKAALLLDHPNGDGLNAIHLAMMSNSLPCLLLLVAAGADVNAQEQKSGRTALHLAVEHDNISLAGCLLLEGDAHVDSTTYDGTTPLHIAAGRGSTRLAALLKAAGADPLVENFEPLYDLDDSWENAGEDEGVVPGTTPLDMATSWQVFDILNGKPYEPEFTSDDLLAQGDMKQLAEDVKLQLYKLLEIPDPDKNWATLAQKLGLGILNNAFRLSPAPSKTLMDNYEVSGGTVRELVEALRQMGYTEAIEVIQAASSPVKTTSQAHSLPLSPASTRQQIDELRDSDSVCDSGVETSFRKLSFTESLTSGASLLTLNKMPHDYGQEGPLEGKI
# Chain of Signal transducer and activator of transcription 3 (Homo sapiens) (P40763 whole entry, looked up): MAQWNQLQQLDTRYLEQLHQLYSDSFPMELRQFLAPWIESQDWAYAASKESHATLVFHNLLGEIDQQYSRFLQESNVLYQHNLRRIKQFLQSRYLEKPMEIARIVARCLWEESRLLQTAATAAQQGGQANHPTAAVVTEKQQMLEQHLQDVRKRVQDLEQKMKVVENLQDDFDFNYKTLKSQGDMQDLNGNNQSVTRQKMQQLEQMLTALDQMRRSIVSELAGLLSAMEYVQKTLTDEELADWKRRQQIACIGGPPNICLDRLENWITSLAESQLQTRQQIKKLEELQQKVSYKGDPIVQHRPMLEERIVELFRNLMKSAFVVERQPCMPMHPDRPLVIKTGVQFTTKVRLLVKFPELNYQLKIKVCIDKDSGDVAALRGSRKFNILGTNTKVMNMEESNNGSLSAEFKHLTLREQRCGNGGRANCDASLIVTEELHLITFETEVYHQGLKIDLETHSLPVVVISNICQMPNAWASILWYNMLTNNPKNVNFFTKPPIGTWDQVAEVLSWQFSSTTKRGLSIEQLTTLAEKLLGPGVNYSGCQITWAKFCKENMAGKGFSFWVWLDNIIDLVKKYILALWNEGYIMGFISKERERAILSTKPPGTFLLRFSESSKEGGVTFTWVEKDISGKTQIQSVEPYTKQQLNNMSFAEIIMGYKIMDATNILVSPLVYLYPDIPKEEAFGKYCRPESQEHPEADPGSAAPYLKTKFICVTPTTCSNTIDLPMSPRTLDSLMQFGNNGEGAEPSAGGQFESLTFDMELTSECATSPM
smiles,measurement,setting,value
CC(=O)CC(C)(C)O,AC50,"MYC, MYC (gene 4609)",0.118 µM (active)
same,outcome,[1],inactive
same,outcome,[2],inactive
same,outcome,[3],inactive
same,outcome,[4],inactive
same,outcome,[5],inactive
same,outcome,[6],inactive
same,outcome,[7],inactive
same,outcome,[8],inactive
same,outcome,[9],inactive
same,outcome,[10],inactive
same,outcome,[11],inactive
same,outcome,[12],inactive
same,outcome,[13],inactive
same,outcome,[14],inactive
same,outcome,"TIMP1, TIMP1 (gene 7076)",inactive
same,outcome,[15],inactive
same,outcome,[16],inactive
same,outcome,[17],inactive
O=C(O)c1ccccc1C(c1ccc(O)cc1)c1ccc(O)cc1,outcome,"MYC, MYC (gene 4609)",inactive
same,outcome,[1],inactive
same,outcome,[2],inactive
same,outcome,[3],inactive
same,outcome,[4],inactive
same,outcome,[5],inactive
same,outcome,[6],inactive
same,outcome,[7],inactive
same,outcome,[8],inactive
same,outcome,[9],inactive
same,outcome,[10],inactive
same,outcome,[11],inactive
same,outcome,[13],inactive
same,outcome,[18],inactive
same,outcome,[14],inactive
same,outcome,"TIMP1, TIMP1 (gene 7076)",inactive
same,outcome,[15],inactive
same,outcome,[16],inactive
CN(C)C=O,outcome,"MYC, MYC (gene 4609)",inactive
same,outcome,[1],inactive
same,outcome,[2],inactive
same,outcome,[3],inactive
same,outcome,[4],inactive
same,outcome,[5],inactive
same,outcome,[6],inactive
same,outcome,[7],inactive
same,outcome,[9],inactive
same,outcome,[10],inactive
same,outcome,[11],inactive
same,outcome,[12],inactive
same,outcome,[13],inactive
same,outcome,[18],inactive
same,outcome,[14],inactive
same,outcome,"TIMP1, TIMP1 (gene 7076)",inactive
same,outcome,[15],inactive
same,outcome,[16],inactive
same,outcome,[17],inactive
COCC(C)O (configuration not stated),outcome,"MYC, MYC (gene 4609)",inactive
same,outcome,[1],inactive
same,outcome,[2],inactive
same,outcome,[3],inactive
same,outcome,[4],inactive
same,outcome,[5],inactive
same,outcome,[6],inactive
same,outcome,[7],inactive
same,outcome,[8],inactive
same,outcome,[9],inactive
same,outcome,[10],inactive
same,outcome,[11],inactive
same,outcome,[13],inactive
same,outcome,[14],inactive
same,outcome,"TIMP1, TIMP1 (gene 7076)",inactive
same,outcome,[15],inactive
same,outcome,[16],inactive
same,outcome,[17],inactive
Cc1oc(-c2ccccc2)nc1CCOc1ccc(C[C@H](Nc2ccccc2C(=O)c2ccccc2)C(=O)O)cc1,AC50,"MYC, MYC (gene 4609)",12.5 µM (active)
same,AC50,[1],50 µM (active)
same,AC50,[2],20.8 µM (active)
same,outcome,[3],inactive
same,AC50,[4],29.1 µM (active)
same,AC50,[5],23 µM (active)
same,AC50,[6],50 µM (active)
same,AC50,[7],0.338 µM (active)
same,AC50,[9],11.9 µM (active)
same,AC50,[10],26.1 µM (active)
same,AC50,[11],21.2 µM (active)
same,AC50,[12],23.4 µM (active)
same,AC50,[13],23.4 µM (active)
same,AC50,[18],0.0617 µM (active)
same,AC50,[14],31.3 µM (active)
same,outcome,"TIMP1, TIMP1 (gene 7076)",inactive
same,AC50,[15],26.7 µM (active)
same,AC50,[16],24 µM (active)
same,AC50,[17],86.1 µM (active)
CCc1ccc(CCOc2ccc(CC3SC(=O)NC3=O)cc2)nc1 (configuration not stated),AC50,"MYC, MYC (gene 4609)",80.8 µM (active)
same,outcome,[1],inactive
same,AC50,[2],14.2 µM (active)
same,outcome,[3],inactive
same,AC50,[4],50 µM (active)
same,outcome,[5],inactive
same,AC50,[6],66.6 µM (active)
same,AC50,[7],11.6 µM (active)
same,AC50,[9],50 µM (active)
same,outcome,[10],inactive
same,outcome,[11],inactive
same,AC50,[12],67.5 µM (active)
same,AC50,[13],81.1 µM (active)
same,AC50,[18],24 µM (active)
same,outcome,[14],inactive
same,outcome,"TIMP1, TIMP1 (gene 7076)",inactive
same,outcome,[15],inactive
same,AC50,[16],83.8 µM (active)
same,AC50,[17],80.4 µM (active)

# — PubChem BioAssay (EPA / NIEHS)
